Source: article PMC4336329 (PLoS ONE, 2015)
The whole screen tested about 310,000 compounds, of which about 14,000 (4.5%) showed an effect of 50% or more. Effects have a minus sign here. Many of the other results were omitted from the sample, so strong results are more common in it than they were.
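Note: peak tail current of the secondary pulse compared with the same well before compound.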

These molecules were tested against human ether-à-go-go-related gene (hERG) potassium channel (human, UniProt Q12809) (assay: primary screen, population patch clamp on CHO cells stably expressing hERG; higher = less effect of the substance).
human ether-à-go-go-related gene (hERG) potassium channel, sequence (Q12809 whole entry, looked up): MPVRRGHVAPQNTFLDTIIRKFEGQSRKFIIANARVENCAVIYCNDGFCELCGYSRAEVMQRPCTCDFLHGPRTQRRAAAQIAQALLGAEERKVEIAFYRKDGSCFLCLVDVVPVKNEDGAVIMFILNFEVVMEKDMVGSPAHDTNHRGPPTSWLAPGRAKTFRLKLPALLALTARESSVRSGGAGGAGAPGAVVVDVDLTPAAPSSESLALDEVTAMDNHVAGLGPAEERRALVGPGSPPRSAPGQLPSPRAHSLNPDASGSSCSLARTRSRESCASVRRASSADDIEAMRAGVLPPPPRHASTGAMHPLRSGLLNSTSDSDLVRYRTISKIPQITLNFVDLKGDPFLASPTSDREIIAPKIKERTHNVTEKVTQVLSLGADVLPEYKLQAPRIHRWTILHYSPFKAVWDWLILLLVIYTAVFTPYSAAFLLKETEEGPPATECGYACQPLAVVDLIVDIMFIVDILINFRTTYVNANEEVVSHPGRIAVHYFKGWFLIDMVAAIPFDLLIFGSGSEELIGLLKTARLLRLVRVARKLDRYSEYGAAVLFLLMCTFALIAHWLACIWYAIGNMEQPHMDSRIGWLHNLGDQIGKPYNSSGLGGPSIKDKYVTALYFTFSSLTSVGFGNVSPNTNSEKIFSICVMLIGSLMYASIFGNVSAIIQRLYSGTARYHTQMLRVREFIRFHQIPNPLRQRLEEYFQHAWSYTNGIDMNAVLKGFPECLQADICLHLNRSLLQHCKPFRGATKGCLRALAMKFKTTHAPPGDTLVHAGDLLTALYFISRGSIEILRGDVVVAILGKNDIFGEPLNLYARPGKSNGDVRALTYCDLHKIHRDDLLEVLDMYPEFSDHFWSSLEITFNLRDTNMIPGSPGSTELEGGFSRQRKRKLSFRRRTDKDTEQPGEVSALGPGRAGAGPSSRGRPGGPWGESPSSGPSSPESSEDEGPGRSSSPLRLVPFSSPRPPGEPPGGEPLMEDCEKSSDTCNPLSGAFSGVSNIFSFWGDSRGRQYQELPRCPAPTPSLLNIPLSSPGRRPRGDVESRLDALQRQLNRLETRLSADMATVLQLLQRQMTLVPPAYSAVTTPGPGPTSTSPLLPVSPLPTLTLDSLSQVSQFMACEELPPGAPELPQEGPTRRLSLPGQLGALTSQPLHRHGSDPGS
`COc1ccc(Br)cc1CN1CCN(C(=O)c2cccc(F)c2)CC1.O=C(O)C(=O)O` was tested, and the “hERG current change (%, negative = inhibition) at 10uM” value was -39.2%. In the case of `Cc1cc(C)c(CN2CCC(n3nccc3NC(=O)C3CCCC3)CC2)cc1C`, the “hERG current change (%, negative = inhibition) at 10uM” value is reported as -70.7%. In the case of `Cc1nn(Cc2ccccc2)c(=O)n1N(C)c1ncc(C(F)(F)F)cc1Cl`, the “hERG current change (%, negative = inhibition) at 10uM” value is reported as -7.74%. With `COc1ccc(/C=N/Nc2ccc(C(F)(F)F)cc2[N+](=O)[O-])cc1` the “hERG current change (%, negative = inhibition) at 10uM” value was 5.35%. For `Cc1cc(OCC(=O)OCC(=O)Nc2cc(C(F)(F)F)ccc2N2CCOCC2)ccc1Cl`, the “hERG current change (%, negative = inhibition) at 10uM” value was 11.1%. With `CCOc1ccc(-n2c(SCC(=O)Nc3cc(C(=O)O)ccc3Cl)nc3ccccc3c2=O)cc1` the “hERG current change (%, negative = inhibition) at 10uM” value was 28.8%. `Cc1ccc(CN(C(=O)COc2ccc(C)c(C)c2)C2CCS(=O)(=O)C2)o1` (centres unmarked) was tested, and the “hERG current change (%, negative = inhibition) at 10uM” value was -53.6%. `Cn1c(CN2CCCCC2)nc2cc([N+](=O)[O-])ccc21` was tested, and the “hERG current change (%, negative = inhibition) at 10uM” value was -0.791%. With `CCOC(=O)N1CCN(C(=O)C2CCN(S(=O)(=O)c3ccc(Br)s3)CC2)CC1` the “hERG current change (%, negative = inhibition) at 10uM” value was -35.2%. For `Cc1cnc(C(=O)OCC(=O)Nc2c(Cl)cc(Cl)cc2Cl)cn1`, the “hERG current change (%, negative = inhibition) at 10uM” value was 12.7%. In the case of `COc1ccccc1OCc1ccc(C(=O)N2CCCCC2)o1`, the “hERG current change (%, negative = inhibition) at 10uM” value is reported as 2.22%. In the case of `COc1ccccc1C(=O)Nc1ccccc1N1CCN(S(C)(=O)=O)CC1`, the “hERG current change (%, negative = inhibition) at 10uM” value is reported as -62%. For `O=C(CCC1CCCN(Cc2ccc3c(c2)OCCO3)C1)NCc1ccc(F)c(F)c1` (centres unmarked), the “hERG current change (%, negative = inhibition) at 10uM” value was -61.5%. In the case of `COc1ccc(C(=O)Nc2c(N)nc(SCC(=O)N3CCCCCC3)[nH]c2=O)cc1OC`, the “hERG current change (%, negative = inhibition) at 10uM” value is reported as 0.918%. `O=C(O)c1cccc(N2C(=O)Nc3ccccc3N2O)c1` was tested, and the “hERG current change (%, negative = inhibition) at 10uM” value was 10.2%. `O=C1NN(c2cccc(Br)c2)C(=O)/C1=C\c1ccc(O)cc1` was tested, and the “hERG current change (%, negative = inhibition) at 10uM” value was 12%. `O=[N+]([O-])c1ccc(N2CCN(S(=O)(=O)c3ccc(Cl)cc3)CC2)cc1NCc1cccnc1` was tested, and the “hERG current change (%, negative = inhibition) at 10uM” value was 2.59%. In the case of `O=C1OC(=O)c2c(Br)c(Br)c(Br)c(Br)c21`, the “hERG current change (%, negative = inhibition) at 10uM” value is reported as 20.7%. With `COc1ccc2cc(C(=O)OC(C)C)sc(=O)c2c1OC` the “hERG current change (%, negative = inhibition) at 10uM” value was 2.45%. For `O=C(C1CCCN(Cc2ccc([N+](=O)[O-])cc2)C1)N1CCCCC1.O=C(O)C(=O)O` (centres unmarked), the “hERG current change (%, negative = inhibition) at 10uM” value was -28.4%. `O=c1c2ccccc2nc2c3ccccc3c(NCc3cccnc3)nn12` was tested, and the “hERG current change (%, negative = inhibition) at 10uM” value was -25.5%. In the case of `O=C(N/N=C/c1ccccc1)c1ccc(N2CCCC2=O)cc1`, the “hERG current change (%, negative = inhibition) at 10uM” value is reported as 5.87%. With `CCOC(=O)C1CCCN(Cc2c(Cl)cccc2Cl)C1` (centres unmarked) the “hERG current change (%, negative = inhibition) at 10uM” value was -6.47%. With `CCC(C)(C)NC(=O)C(c1ccc(F)cc1)N(Cc1cccc(OC)c1)C(=O)c1cnccn1` (centres unmarked) the “hERG current change (%, negative = inhibition) at 10uM” value was 9.72%. `COc1cc(OC)c(C(=O)NCCCn2ccnc2)cc1OC.Cl` was tested, and the “hERG current change (%, negative = inhibition) at 10uM” value was 13%. In the case of `CCC(C)Sc1ccc([C@H]2N[C@@](C)(C(=O)OC)[C@H]3C(=O)N(CC)C(=O)[C@@H]23)cc1.O=C(O)C(F)(F)F` (some centres unmarked), the “hERG current change (%, negative = inhibition) at 10uM” value is reported as 7.25%. In the case of `COc1cccc(NC(=S)NCCCN2CCOCC2)c1`, the “hERG current change (%, negative = inhibition) at 10uM” value is reported as 16.7%. For `Cc1ccc(C2=NN(CC(=O)NCc3ccccn3)C(=O)CC2)cc1`, the “hERG current change (%, negative = inhibition) at 10uM” value was -11.6%. With `Cc1ccc(OC(=S)Nc2ccccc2)c(C)c1` the “hERG current change (%, negative = inhibition) at 10uM” value was 6.7%. `C=CCc1ccc(OCC(O)CN2CCN(c3ccccc3OC)CC2)c(OC)c1.Cl` (centres unmarked) was tested, and the “hERG current change (%, negative = inhibition) at 10uM” value was -16.2%. In the case of `COc1cc(OC)nc(NC(=O)CN2CCN(c3ccc(F)cc3)CC2)n1`, the “hERG current change (%, negative = inhibition) at 10uM” value is reported as -20.1%. In the case of `O=C1Nc2ccccc2/C1=C/c1ccccc1F`, the “hERG current change (%, negative = inhibition) at 10uM” value is reported as 26.3%. For `CSCC(C)N1CCC(CO)(CCc2ccccc2)CC1` (centres unmarked), the “hERG current change (%, negative = inhibition) at 10uM” value was -29.4%. In the case of `Cc1cc(OC(=O)c2cccs2)ccc1C(C)C`, the “hERG current change (%, negative = inhibition) at 10uM” value is reported as 12.1%. With `Fc1ccc(-[n+]2nc(Nc3ccccc3)sc2-c2cccc(Cl)c2Cl)cc1.[Cl-]` the “hERG current change (%, negative = inhibition) at 10uM” value was 8%. `Cl.O=C(NCCN1CCCC1)c1ccc(Br)cc1` was tested, and the “hERG current change (%, negative = inhibition) at 10uM” value was -11.9%. With `COc1ccccc1CN(C)C(=O)C(c1ccccc1)c1ccccc1` the “hERG current change (%, negative = inhibition) at 10uM” value was -2.32%. `COc1ccccc1Nc1nnc(SCc2nnc(-c3cc(OC)c(OC)c(OC)c3)o2)s1` was tested, and the “hERG current change (%, negative = inhibition) at 10uM” value was -21.7%. For `COc1ccccc1C(=O)Nc1ccnn1C1CCN(CCC(C)c2ccc(C)o2)CC1` (centres unmarked), the “hERG current change (%, negative = inhibition) at 10uM” value was -80.8%. For `O=C(NC1CCCCCC1)C1c2ccccc2C(=O)N1Cc1cccnc1` (centres unmarked), the “hERG current change (%, negative = inhibition) at 10uM” value was -3.16%. `COc1ccc(S(=O)(=O)N2CCOCC2)cc1C(=O)NCc1ccccc1CN1CCCC1` was tested, and the “hERG current change (%, negative = inhibition) at 10uM” value was -20.6%. With `Cn1c(CCN2CCCCCC2)nc2cc(NC(=O)Nc3ccccc3)ccc21` the “hERG current change (%, negative = inhibition) at 10uM” value was -35.7%. For `COc1ccc(C(CNC(=O)c2oc3ccccc3c2C)N2CCCC2)cc1` (centres unmarked), the “hERG current change (%, negative = inhibition) at 10uM” value was -43.8%. `CC(=O)N1CCN(C(=O)c2cc(C)nc3ccccc23)CC1` was tested, and the “hERG current change (%, negative = inhibition) at 10uM” value was 31.1%. For `CCS(=O)(=O)N1CCN(Cc2ccccc2OC)CC1.O=C(O)C(=O)O`, the “hERG current change (%, negative = inhibition) at 10uM” value was 11.7%. For `CC1CC(C)CN(CCCCOc2ccc([N+](=O)[O-])cc2)C1.O=C(O)C(=O)O` (centres unmarked), the “hERG current change (%, negative = inhibition) at 10uM” value was -78.8%. `Cc1ccc(CN2C3CCCC2CC(NC(=O)c2ccc(F)cc2)C3)cc1` (centres unmarked) was tested, and the “hERG current change (%, negative = inhibition) at 10uM” value was -74.1%. `O=C(O)CN1C(=O)/C(=C\c2ccccc2OCc2ccc(Cl)cc2)SC1=S` was tested, and the “hERG current change (%, negative = inhibition) at 10uM” value was 15.3%. For `Cc1ccc(C2=NN(CC(=O)O)C(=O)CC2)cc1`, the “hERG current change (%, negative = inhibition) at 10uM” value was -51.4%. `CN(C(=O)COC(=O)c1ccc(Cl)c(S(=O)(=O)N2CCCCC2)c1)C1(C#N)CCCCC1` was tested, and the “hERG current change (%, negative = inhibition) at 10uM” value was -57.4%. With `Cc1ccc(S(=O)(=O)N2CCN(C)CC2)c(C)c1N(C)S(=O)(=O)c1ccc(Cl)cc1` the “hERG current change (%, negative = inhibition) at 10uM” value was -68.7%. `CC(=O)C1=C(O)C(=O)OC1c1ccc(Cl)cc1` (centres unmarked) was tested, and the “hERG current change (%, negative = inhibition) at 10uM” value was 7.92%. `Cc1ccc(S(=O)(=O)CCC(=O)Nc2ccc3c(c2)OCO3)cc1` was tested, and the “hERG current change (%, negative = inhibition) at 10uM” value was -16%. With `COc1ccc(NC(=O)CN2CCN(Cc3ccc4c(c3)OCO4)CC2)cc1OC.O=C(O)C(=O)O` the “hERG current change (%, negative = inhibition) at 10uM” value was -17.4%. In the case of `CC(=O)c1ccc(NC(=O)C(C)N2CCN(C/C=C/c3ccccc3)CC2)cc1` (centres unmarked), the “hERG current change (%, negative = inhibition) at 10uM” value is reported as -71.4%. `COc1cc(CNC(C)C23CC4CC(CC(C4)C2)C3)ccc1OCC(=O)NC(C)(C)C.Cl` (centres unmarked) was tested, and the “hERG current change (%, negative = inhibition) at 10uM” value was -4.99%. `CCN(CC)S(=O)(=O)c1cccc(NC(=O)CNC2CCCCCC2)c1.O=C(O)C(=O)O` was tested, and the “hERG current change (%, negative = inhibition) at 10uM” value was -60.8%. For `COc1cc(/C=C/C(=O)O)ccc1OS(=O)(=O)c1c(C)cc(C)cc1C`, the “hERG current change (%, negative = inhibition) at 10uM” value was -43.2%. `COc1ccc(C2C(=O)N(C3CCCCC3)CC(=O)N2C2CCCCC2)cc1` (centres unmarked) was tested, and the “hERG current change (%, negative = inhibition) at 10uM” value was -51.7%.
